Only some compounds are listed: those with a hit (about 2.7% of all), similar ones and a draw of the others.
mIDH1 inhibitor: blocks human mutant IDH1 R132H enzyme; IDH1-R132H enzyme, NADPH consumption, diaphorase/resazurin fluorescence; 0.093% of 390,000 active; Potency, µM (highest dose often 76.6 µM), most hits filed as inhibitors; also: nearly all actives have a fitted effect of over 65% in size
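IDH1-R132H (0.5 ug/mL dispensed) in pH 7.5 Tris buffer was preincubated 30 min with compound, then given a substrate mix of 0.016 mM NADPH and 2 mM alpha-KG for 80 min at room temperature; remaining NADPH was read by diaphorase/resazurin fluorescence.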
Nrf2 ARE act: activates Nrf2 signaling; AREc32 ARE-luciferase reporter (MCF7-derived line), luminescence, 24 h; Potency, µM (titrated, usually from 46.1 µM), hits mostly activators; 0.31% of 410,000 active; also: nearly all actives have a fitted effect of over 65% in size
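Nrf2 activation is followed as ARE-luciferase induction in the AREc32 line after one day of compound treatment; luminescence is read with Steady-Glo.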
ALOX12 inh: inhibitors of human 12S-lipoxygenase ALOX12; 1.1% of 580,000 active; P18054; AID 1671190; purified 12hLO, xylenol orange hydroperoxide absorbance; Potency, µM (doses to about 108 µM), actives largely listed as inhibitors
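Hydroperoxide product was detected by ferrous iron/xylenol orange as the 573 to 405 nm absorbance ratio. Arachidonic acid at 40 uM (final) was turned over for 30 min at room temperature by 150 nM human 12hLO, pH 7.0 Hepes buffer, after 15 min compound preincubation.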
Nrf2 inh: Nrf2 pathway inhibition; A549 ARE-Fluc reporter, luciferase luminescence, 18-24 h; Potency, µM (highest dose often 46 µM), usual class: inhibitors; 2.1% of 360,000 active; AID 504444; also: nearly all actives have a fitted effect of over 60% in size
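A549 ARE_Fluc cells, 5000/well, 5% FBS OPTI-MEM; compounds in dose-response, 18-24 h at 37 °C/5% CO2; CellTiter-Fluor viability read (Ex 405/Em 525), then BugLite luciferase luminescence = Nrf2 activity.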
A549 tox-1: counter-screen for Nrf2 inhibitors: cytotoxicity in A549 cells | Potency, µM (titrated, usually from 46 µM), usual class: inhibitors | 0.16% of 390,000 active | A549 ARE-Fluc cells, CellTiter-Fluor viability, 18-24 h
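A549 ARE_Fluc cells in 5% FBS OPTI-MEM were exposed to compounds in concentration-response for 18-24 h at 37 deg C. Viability was read by CellTiter-Fluor fluorescence (Ex 405/Em 525) after 30 min, before the luciferase read.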
LDHA block: blocks human lactate dehydrogenase A. P00338. purified LDHA, NADH/diaphorase-resazurin fluorescence; hits give low values. activity change, % (values are at about 110 or 230 µM). 0.15% of 480,000 active. AID 1347041; in the data active = activity change below about -30%; inconclusive = mostly about -25% to -30%
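LDH5 2 nM; NADH 0.06 mM, pyruvate 0.2 mM; 200 mM Tris pH 7.4, EDTA, Tween-20; 5 min RT. Detection: diaphorase 0.133 mg/mL + resazurin 37 µM, fluorescence ex540/em590 at 0 and 20 min; normalized to enzyme-free and DMSO wells.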
FLuc enzyme inh: counter-screen for Nrf2 inhibitors: firefly luciferase enzyme inhibition; purified firefly luciferase, luminescence inhibition; Potency, µM (doses to about 57.5 µM), usual class: inhibitors; shares compounds with Nrf2 inh; 4% of 1,400 active; also: nearly all actives have a fitted effect of over 65% in size
Target sequence (P08659 whole entry, looked up): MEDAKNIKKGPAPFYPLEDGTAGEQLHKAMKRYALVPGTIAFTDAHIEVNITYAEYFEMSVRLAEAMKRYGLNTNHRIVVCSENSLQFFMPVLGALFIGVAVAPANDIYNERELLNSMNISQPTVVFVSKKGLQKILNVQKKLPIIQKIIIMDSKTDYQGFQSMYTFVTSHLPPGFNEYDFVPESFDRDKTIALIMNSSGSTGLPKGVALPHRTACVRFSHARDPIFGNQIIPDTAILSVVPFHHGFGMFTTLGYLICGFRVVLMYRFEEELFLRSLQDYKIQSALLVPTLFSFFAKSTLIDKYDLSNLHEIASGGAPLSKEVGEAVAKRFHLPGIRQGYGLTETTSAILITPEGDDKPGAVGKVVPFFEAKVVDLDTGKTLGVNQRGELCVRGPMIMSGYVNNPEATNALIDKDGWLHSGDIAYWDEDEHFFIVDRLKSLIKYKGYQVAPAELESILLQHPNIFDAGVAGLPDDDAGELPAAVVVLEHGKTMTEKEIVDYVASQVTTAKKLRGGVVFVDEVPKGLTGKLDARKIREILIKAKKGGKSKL
A549 tox-2: toxic to A549 ARE-Fluc cells in Nrf2 counterscreen; A549 ARE-Fluc cells, cytotoxicity counterscreen; shares compounds with Nrf2 inh; 2% of 1,400 active; Potency, µM (highest dose often 46.1 µM), actives largely listed as inhibitors; AID 720523;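 also: cells exposed to compounds for 18 to 24 hours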
ARE-Fluc inh: reduces Nrf2 ARE reporter signal in A549 cells | shares compounds with Nrf2 inh | A549 ARE-firefly luciferase reporter, luminescence | Potency, µM (series often up to 46.1 µM), hits mostly inhibitors | 74% of 1,400 active; also: nearly all actives have a fitted effect of over 65% in size
Numbers stand for hits; i = inactive; ? = inconclusive; nt = no result given; [ ] = remark or other dose. Unless noted, calls follow the shape of the dose curve; as a rule, active = well fitted curve in the direction sought with a large enough effect; inconclusive = small, poorly fitted or top-dose-only effect, or another doubt; inactive = no such curve, though single readings can be large; an effect the other way counts as inactive or inconclusive.

SMILES	mIDH1 inhibitor	Nrf2 ARE act	ALOX12 inh	Nrf2 inh	A549 tox-1	LDHA block	FLuc enzyme inh	A549 tox-2	ARE-Fluc inh
O=C1N(c2ccccc2)C[C@@H]2C[C@@H](c3cc4ccccc4o3)N3CCC[C@@]123	i	i	?	1.2µM	?	i	i	i	2.6µM
Cc1noc(C)c1-c1cc2cc(CO)oc2c(NC2CCN(C)CC2)n1	nt	nt	i	nt	nt	nt	nt	nt	nt
O=C(NN=C(C1CC1)C1CC1)c1cccc([N+](=O)[O-])c1	nt	nt	i	nt	nt	i	nt	nt	nt
CC(Nc1ncnc2ccccc12)c1ccccc1 (centres undefined)	i	i	i	?	i	i	nt	nt	nt
Cc1cc(S(=O)(=O)NCCC2=CCCCC2)ccc1Br	i	i	i	?	i	i	nt	nt	nt
C=CC[n+]1c(-c2ccc(C)cc2)csc1Nc1ccc(NC(C)=O)cc1	i	i	?	6.5µM	i	i	i	i	6.5µM
CCC(NC(=O)c1cc(COc2ccc(C)nc2)on1)c1ccc(C)cc1 (centres undefined)	i	i	i	8.2µM	i	i	i	i	?
CC(=O)c1ccc(N2CCN(C(=S)Nc3ccc(Oc4ccccc4)cc3)CC2)cc1	i	i	?	6.5µM	?	i	i	i	8.2µM
CC(C)NC(=O)C1CCN(C(=O)c2cc3sccc3n2Cc2ccc(Cl)cc2)CC1	i	i	i	5.8µM	i	i	i	?	4.1µM
O=C(O)C1CCCN1c1nc(-c2ccc(Cl)c(Cl)c2)cc(C(F)(F)F)n1 (centres undefined)	i	i	i	7.3µM	i	i	i	i	nt
O=C(NC1CCCc2ccccc21)C12CC3CC(CC(Cl)(C3)C1)C2 (centres undefined)	nt	nt	i	nt	nt	i	nt	nt	nt
CN(C)c1ccc(/C=C/C(=O)c2ccc(O)cc2)cc1	i	i	i	5.2µM	i	i	0.21µM	i	2.3µM
CC[N+](C)(CC)CCOC(=O)C(O)(c1ccccc1)C1CCCCC1 (centres undefined)	i	i	i	7.3µM	i	i	i	9.2µM	?
O=C(Oc1cccnc1)c1ccc([N+](=O)[O-])cc1Cl	i	i	i	1µM	i	i	i	?	nt
COc1cccc(/C=N/n2c(N)c(S(=O)(=O)c3cccs3)c3nc4ccccc4nc32)c1OC	i	i	i	3.7µM	?	i	i	i	nt
Cn1c2c(c(=O)[nH]c1=O)C(c1cccc(O)c1)C1=C(N2)c2ccccc2C1=O (centres undefined)	i	i[9.22 µM]	?	8.2µM	i	i	i	?	4.6µM
N#C/C(=C/c1ccccc1OC(F)F)c1ccccn1	nt	nt	?	nt	nt	i	nt	nt	nt
CCc1sc(C(=O)N2CCCCC2C)cc1Br (centres undefined)	nt	nt	i	nt	nt	i	nt	nt	nt
Cc1c(C(=O)NCC(c2ccsc2)N(C)C)oc2ccc(Br)cc12 (centres undefined)	nt	nt	i	nt	nt	i	nt	nt	nt
O=C(CSc1nc2ccccc2nc1SCC(=O)N1CCOCC1)N1CCOCC1	i	i	i	i	i	i	nt	nt	nt
C[C@]12C=CC(=O)C=C1CC[C@H]1[C@@H]3C[C@@H](O)[C@](O)(C(=O)CO)[C@@]3(C)C[C@H](O)[C@@]12F	i	i	i	0.41µM	i	i	i	i	0.092µM
CN(C)c1nc(-c2ccccn2)nnc1-c1ccccc1	i	i	i	?	?	i	i	i	12µM
CC(=O)c1cn(CC(=O)Nc2cccc(C)c2C)c2ccccc12	i	i	i	5.2µM	i	i	i	i	?
CC(=O)Nc1ccc(NS(=O)(=O)c2cccc3ccccc23)cc1	i	i	i	i	i	i	nt	nt	nt
CCN(CC)C(=O)c1sc2c(c1C)c(=O)n(CCc1ccccc1)c(=O)n2Cc1ccc(F)cc1Cl	i	i	i	nt	i	i	nt	nt	nt
SMILES	mIDH1 inhibitor	Nrf2 ARE act	ALOX12 inh	Nrf2 inh	A549 tox-1	LDHA block	FLuc enzyme inh	A549 tox-2	ARE-Fluc inh
CC(C)Cn1c(N)c(C(=O)COC(=O)CC23CC4CC(CC(C4)C2)C3)c(=O)n(C)c1=O	i	i	i	2.1µM	?	i	i	i	nt
CCN(CC)c1ccc(S(=O)(=O)N2CCOCC2)cc1NC(=O)CSc1ccccc1	i	i	?	i	i	i	nt	nt	nt
Cc1ccc(NC(=O)CN2C(=O)c3cccnc3Sc3ccccc32)cc1C	i	i	i	?	i	i	?	i	i
COc1cc(/C=N/N=C2\CC3CCC2(C)C3(C)C)ccc1O (centres undefined)	i	i	i	i	i	i	nt	nt	nt
CC(=O)C1CCC2C3CCC4=CC(=O)CCC4(C)C3(F)C(O)CC12C (centres undefined)	i	i	i	0.92µM	i	i	i	i	2.1µM
COc1ccc(NC(C)C(=O)Nc2cccc(S(=O)(=O)N3CCOCC3)c2)cc1OC (centres undefined)	i	i	i	6.5µM	?	i	i	i	6.5µM
CN1C(=O)C(NC(=O)C(=O)NCCc2c[nH]c3ccc(F)cc23)c2ccccc21 (centres undefined)	nt	nt	i	nt	nt	i	nt	nt	nt
O=C(NN=C(c1ccccc1)c1ccccn1)c1ccccc1	i	?	i	5.2µM	?	i	i	6.5µM	nt
Cc1cnc(CCNC(=O)C2(c3ccccc3)CC2)n1C1CCCCCC1	nt	nt	i	nt	nt	nt	nt	nt	nt
O=C(Nc1nnc(-c2ccco2)o1)c1ccc(S(=O)(=O)N2CCCCC2)cc1	i	i	i	nt	nt	i	nt	nt	nt
CC(C)c1ccc(CNCC(O)c2ccccc2)cc1 (centres undefined)	nt	nt	?	nt	nt	i	nt	nt	nt
COc1cc(OC)cc(-c2cc3nc(C)c(CCC(=O)Nc4ccc(C(C)=O)cc4)c(C)n3n2)c1	i	i	i	4.1µM	i	i	i	i	18µM
CCC(C)/C(C)=N/Nc1nc2ccccc2[nH]1 (centres undefined)	nt	nt	?	nt	nt	i	nt	nt	nt
CCC(=O)c1ccc(OCc2ccc(C(=O)c3ccccc3)cc2)cc1	i	i	i	7.3µM	?	i	i	i	8.2µM
COC(=O)C1=C(O)C(C(=O)OC)C(c2ccc(C)cc2)C(C#N)(C#N)C1c1ccc(C)cc1 (centres undefined)	i	i	i	2.9µM	nt	i	i	?	15µM
COc1ccc(N2CCN(C(=O)c3c(-c4ccccc4)noc3C)CC2)cc1	i	i	i	i	i	i	nt	nt	nt
CCc1ccc(C(=O)NCCCNC(=O)c2cc3ccccc3[nH]2)cc1	nt	nt	i	nt	nt	i	nt	nt	nt
CC(C1CC1)N(Cc1ccccc1)S(=O)(=O)c1ccc(F)cc1F (centres undefined)	nt	nt	i	nt	nt	i	nt	nt	nt

Screens deposited in PubChem by National Center for Advancing Translational Sciences (NCATS).
